# Experimental data as given in PubChem BioAssay AID2535 (National Center for Advancing Translational Sciences (NCATS), 2010).
# Activity calls are given as the source filed them. Calls come from the whole dose curve; as a rule, active = well fitted curve in the direction sought with a large enough effect; inconclusive = small, poorly fitted or top-dose-only effect, or effect the other way, or another doubt; inactive = no such curve, though single readings can be large or run the other way.
# Molecular target: Pyruvate kinase PKLR (Homo sapiens) (UniProt P30613)
# Experiment: Secondary Concentration-Response Assay for Activators of Human Liver Pyruvate Kinase: for Probe SAR;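 note: 0% = uninhibited enzyme wells on each plate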
# Details: purified hPK-L, ATP production, Kinase-Glo luminescence; series mostly up to 58.3 µM; activity change, positive = activation: at the top concentration
# Excerpt: NIH Chemical Genomics Center [NCGC]
# Matthew G. Vander Heiden, M.D., Ph.D. [Harvard Medical School, 77 Avenue Louis Pasteur, Boston, MA 02115]
# Human pyruvate kinase liver (hPK-L) enzyme was supplied as a highly purified (>95% pure) preparation from Harvard Medical School and assayed for its ability to generate ATP from ADP using phosphoenolpyruvate (PEP) as a substrate. ATP generation was detected in a coupled reaction by luciferase-mediated luminescence, an ATP-dependent process. Pyruvate kinase substrates, PEP and ADP, were present in the assay at Km and approximately 10-fold below Km respectively. The enzyme was assayed at an intermediate level of activity to screen for both inhibitors and activators.
# NCGC Assay Protocol Summary for L-isoform:
# Three uL of substrate mix (at r.t.) in assay buffer (50 mM Imidazole pH7.2, 50 mM KCl, 7 mM MgCl2, 0.01% Tween 20, 0.05% BSA) was dispensed into white solid bottom 1,536 well microtiter plates so that the final concentrations of substrates in the assay were 0.1 mM ADP and 0.5 mM PEP. 23 nL of compound were delivered by a pin tool and 1 uL of enzyme mix (final concentration of 0.1 nM) in assay buffer (4 degree Celsius) was added. Plates were incubated at room temperature for 1 hour. Two uL of detection mix (Kinase-Glo, Promega; at 4 degree Celsius protected from light) was added and luminescence read by a ViewLux (Perkin Elmer) at 1 second exposure/plate. Data were normalized to the uninhibited (row 31). Additionally, a no enzyme and 5-fold enzyme control was dispensed in row 32, split equally between the two conditions.
# Chain of Pyruvate kinase PKLR (Homo sapiens) (P30613 whole entry, looked up): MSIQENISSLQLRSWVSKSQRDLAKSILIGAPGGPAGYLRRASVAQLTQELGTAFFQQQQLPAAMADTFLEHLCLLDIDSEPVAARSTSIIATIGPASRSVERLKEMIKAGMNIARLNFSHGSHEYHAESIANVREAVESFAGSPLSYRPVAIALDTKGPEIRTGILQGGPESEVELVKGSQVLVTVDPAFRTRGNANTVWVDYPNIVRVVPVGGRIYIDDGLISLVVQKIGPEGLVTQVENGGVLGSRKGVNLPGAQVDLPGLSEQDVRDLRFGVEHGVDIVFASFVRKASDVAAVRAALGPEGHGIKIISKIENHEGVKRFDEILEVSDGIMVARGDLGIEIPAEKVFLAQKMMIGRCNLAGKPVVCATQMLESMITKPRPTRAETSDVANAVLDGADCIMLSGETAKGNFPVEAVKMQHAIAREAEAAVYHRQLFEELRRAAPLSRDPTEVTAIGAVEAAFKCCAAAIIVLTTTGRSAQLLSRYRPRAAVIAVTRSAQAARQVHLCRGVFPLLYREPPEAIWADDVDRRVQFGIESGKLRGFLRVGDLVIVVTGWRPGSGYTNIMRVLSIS
row,Compound,"activity change, positive = activation"
1,Cc1ccc(NS(=O)(=O)c2cc3c(cc2-c2ccsc2)NC(=O)CO3)cc1C,13.4% (inactive)
2,Cc1ccc(NS(=O)(=O)c2cc3c(cc2F)NC(=O)CC3)cc1Cl,13.8% (inactive)
3,O=C1c2ccccc2C(=O)N1c1cccc2ncccc12,5.24% (inactive)
4,O=C1CCc2cc(S(=O)(=O)Nc3ccc(Cl)c(Cl)c3)ccc2N1,4.66% (inactive)
5,Cc1ccc(NS(=O)(=O)c2cc3c(cc2C)NC(=O)CO3)cc1C,14% (inactive)
6,O=C1c2ccccc2C(=O)N1c1cccc2cnccc12,-1.65% (inactive)
7,Cc1ccc(NS(=O)(=O)c2ccc(F)cc2)cc1C,-2.34% (inactive)
8,Cc1ccc2nc(-c3ccc(C)o3)c(Nc3ccc(Cl)cc3)n2c1,-16.2% (inactive)
9,Nc1cccc(S(=O)(=O)N2CCCN(S(=O)(=O)c3ccc4c(c3)OCCO4)CC2)c1,11.9% (inactive)
10,O=C1c2ccccc2C(=O)N1Cc1ccccc1,3.62% (inactive)
11,O=C1CCc2cc(S(=O)(=O)Nc3ccc4c(c3)CCC4)ccc2N1,17.1% (inactive)
12,Cc1ccccc1Nc1c(-c2ccccc2)nc2cccc(C)n12,0.826% (inactive)
13,Cc1ccc(NS(=O)(=O)c2ccc3c(c2)N(C)CCO3)cc1C,8.48% (inactive)
14,COc1ccc(-c2nc3cccc(C)n3c2Nc2ccc(C)cc2)cc1,2.15% (inactive)
15,O=C1c2ccccc2C(=O)N1c1ccc(Cl)cc1,2.91% (inactive)
16,O=C1c2ccccc2C(=O)N1c1ccc2ccccc2n1,-10.2% (inactive)
17,COc1cc(N2C(=O)c3ccccc3C2=O)c2ncccc2c1,4.29% (inactive)
18,O=C1CCc2cc(S(=O)(=O)Nc3ccncc3)ccc2N1,0.409% (inactive)
19,Cc1ccc(NS(=O)(=O)c2ccc3c(c2)N(C)C(=O)CO3)cc1C,11.9% (inactive)
20,Cc1ccc(Nc2c(-c3ccc(C)s3)nc3cccc(C)n23)cc1,6.05% (inactive)

row,Compound,"activity change, positive = activation"
1,Cc1ccc(NS(=O)(=O)c2ccc3c(c2)CCC(=O)N3)cc1F,11.7% (inactive)
2,O=C1c2ccccc2C(=O)N1c1cccc2cccnc12,3.16% (inactive)
3,Cc1ccc(NS(=O)(=O)c2ccc3c(c2)CCCC(=O)N3)cc1C,11.3% (inactive)
4,CC(=O)N1CCc2cc(S(=O)(=O)Nc3ccc(C)c(C)c3)ccc21,0.328% (inactive)
5,Cc1cccc(OC2=NS(=O)(=O)c3ccccc32)c1,2.27% (inactive)
6,O=C1c2ccccc2C(=O)N1c1cccc(=O)[nH]1,0.586% (inactive)
7,COc1cccc(OC2=NS(=O)(=O)c3ccccc32)c1,-5.35% (inactive)
8,Cc1ccc(Cl)cc1NS(=O)(=O)c1cc2c(cc1F)NC(=O)CC2,-12.6% (inactive)
9,COc1cccc(NS(=O)(=O)c2ccc3c(c2)CCC(=O)N3)c1,8.7% (inactive)
10,Cc1ccc(NS(=O)(=O)c2cc3c(cc2-c2ccccc2)NC(=O)CO3)cc1C,12.6% (inactive)
11,Cc1ccc(-c2nc3ccc(Cl)cn3c2Nc2ccccc2)o1,0.358% (inactive)
12,O=S1(=O)N=C(Oc2ccccc2Cl)c2ccccc21,2.37% (inactive)
13,CN(C)c1cccc(S(=O)(=O)N2CCN(S(=O)(=O)c3ccc4c(c3)OCCO4)CC2)c1,13.5% (inactive)
14,CNc1cccc(S(=O)(=O)N2CCCN(S(=O)(=O)c3ccc4c(c3)OCCO4)CC2)c1,22.2% (inactive)
15,CC(C)Nc1cccc(S(=O)(=O)N2CCCN(S(=O)(=O)c3ccc4c(c3)OCCO4)CC2)c1,8.24% (inactive)
16,O=C1c2ccccc2C(=O)N1Cc1ccncc1,4.78% (inactive)
17,O=C1c2ccccc2C(=O)N1Cc1cccnc1,7.89% (inactive)
18,Cc1ccc2nc(-c3ccc(C)o3)c(Nc3ccccc3)n2c1,1.62% (inactive)
19,O=C1c2ccccc2C(=O)N1c1cccnc1,-2.26% (inactive)
20,O=C1NS(=O)(=O)c2ccccc21,2.82% (inactive)
